In test [1] the test system is Zika virus NS2B-NS3 protease (unlinked complex). Nature of the test: Primary screen GU Rhodamine qHTS for Zika virus inhibitors: Unlinked NS2B-NS3 protease assay (AID 1347159). Note: nearly all actives have a fitted effect of over 60% in size. Particulars: Recombinant ZIKV NS2B-NS3 protease, Rhodamine110 substrate fluorescence; series mostly up to 107 µM. The method, boiled down:
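Compounds, tested up to 114 microM, were incubated for 15 minutes with 25 nM unlinked NS2B-NS3 protease at pH 8.0. Cleavage of 1.5 microM Rhodamine110 substrate was then followed by fluorescence for 15 minutes.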
A general note: In qHTS, concentration-response curves come from the screen itself.

Test [2] deals with Zika virus NS2B-NS3 protease (linked construct). As to the kind of experiment: Primary screen NINDS Rhodamine qHTS for Zika virus inhibitors (AID 1347160). Note: nearly all actives have a fitted effect of over 55% in size. Particulars: purified NS2B-NS3 protease, Rhodamine110 substrate fluorescence; series mostly up to 57.1 µM. A digest of the protocol: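 Percent inhibition, normalized to uninhibited and enzyme-free controls, is fitted to a 4-parameter Hill equation. Fluorescence change comes from a 15-min cleavage of 1.5 microM bis-peptide Rhodamine110 substrate by 25 nM linked NS2B-NS3 at room temperature.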

Results filed as inconclusive are left out. A number with no mark means an inactive call. Calls of active or inactive are those of the source. Calls come from the whole dose curve; as a rule, active = well fitted inhibition curve with a large enough effect; inconclusive = small, poorly fitted or top-dose-only effect; inactive = no such curve, though single readings can be large or run the other way.
% is set by controls: 0 for no effect and ±100 for the full control effect.

As to `CC(C)[C@@H](C)/C=C/[C@@H](C)[C@H]1CC[C@H]2C3=CC=C4C[C@@H](O)CC[C@]4(C)[C@H]3CC[C@]12C`, the Potency result in test [1] and in test [2] was “inactive” each time.

Turning to `CC1C(=O)CC2C3C(O)CC(C(=O)O)C12CC3(C)C` (stereo not drawn), the Potency entry in test [1] and in test [2] was “inactive” each time.

For the molecule `O=c1ccn(C2OC(CO)C(O)C2O)c(=O)[nH]1` (stereo not drawn), the Potency result in test [1] and in test [2] was “inactive” in each case.

For `CC1(C)C(O)CCC2(C)C1C(O)C=C1COC(=O)C12O` (stereo not drawn), the Potency result in test [1] and in test [2] was “inactive” in each case.

`C=C1[C@H]2[C@H](O[C@@H]3O[C@H](COC(=O)/C=C/c4cc(OC)c(O)c(OC)c4)[C@@H](O)[C@H](O)[C@H]3O)OC=C(C(=O)O)[C@H]2C[C@@H]1O`: the Potency entry in test [1] and in test [2] was “inactive” in each case.

Take `CC12CC34C=CC(=O)C(C)(CCC(=O)O)C3C(CC1C4)O2` (stereo not drawn): the Potency result in test [1] and in test [2] was “inactive” each time.

`C/C=C(\C)C(=O)O[C@@H](C)[C@H]1CC[C@]2(O)C3CCC4C[C@@H](OC5CC(OC)C(OC6CC(OC)C(OC7CC(OC)C(OC8OC(C)C(OC9OC(CO)C(O)C(O)C9O)C(OC)C8O)C(C)O7)C(C)O6)C(C)O5)CC[C@]4(C)C3[C@H](O)[C@@H](O)[C@]12C` (stereo partly drawn): the activity change, negative = inhibition in test [1] is -1.05% [at 19.1 µM]; in test [2], 6.1% [at 10.7 µM].

Turning to `COC1C2=C(COC2=O)C2(C)CCCC(C)(CO)C2C1OC(=O)c1ccccc1` (stereo not drawn), the Potency result in test [1] and in test [2] was “inactive” throughout.

Consider `CC(=O)OC1C(O)CC(O[C@@H]2O[C@H](CO)[C@@H](O)[C@H](O)[C@H]2O)C2CCC3C(=O)OC(c4ccoc4)CC3(C)C21` (stereo partly drawn), for which the Potency result in test [1] and in test [2] was “inactive” in each case.

On to `C[C@@H](Nc1cc(NS(=O)(=O)N2CCC2)nc(SCc2cccc(F)c2F)n1)[C@@H](O)CO`, for which the Potency entry in test [1] and in test [2] was “inactive” each time.

`CN1CC[C@@H](NC(=O)Nc2ccc(C#N)cc2)C[C@@H]1c1nc2ccccc2[nH]1`: the Potency result in test [1] and in test [2] was “inactive” throughout.

As for `CC1(CCC(=O)O)C(=O)C=CC23CC4CC(OC4(C)C2O)C13` (stereo not drawn), the Potency result in test [1] and in test [2] was “inactive” in each case.

For the molecule `O=C(/C=C/c1ccc(O)cc1)OC[C@]12O[C@H]1[C@@H](O)[C@@H]1C=CO[C@@H](O[C@@H]3O[C@H](CO)[C@@H](O)[C@H](O)[C@H]3O)[C@@H]12`, the Potency result in test [1] and in test [2] was “inactive” throughout.

Consider `C[C@@H]1C/C=C/C=C\C=C\C=C\[C@H](O[C@@H]2O[C@H](C)[C@@H](O)[C@H](N)[C@@H]2O)C[C@@H]2O[C@](O)(C[C@@H](O)C[C@H]3O[C@@H]3/C=C/C(=O)O1)C[C@H](O)[C@H]2C(=O)O`, for which the Potency entry in test [1] and in test [2] was “inactive” throughout.

As to `C=C1CC2C3(C)C(OC(C)=O)CC(=O)OC(C)(C)C3C(O)C(OC(C)=O)C2(C)C2C(=O)OC(C)C(=O)C12C` (stereo not drawn), the Potency entry in test [1] and in test [2] was “inactive” each time.

As for `O=C(NCC(=O)N1CC[C@H](NC2CCC(O)(c3ccc(-c4ncccn4)cn3)CC2)C1)c1cccc(C(F)(F)F)c1` (stereo partly drawn), the Potency entry in test [1] and in test [2] was “inactive” each time.

Consider `CC(=O)O[C@@H]1[C@@H](OC(=O)/C=C/c2ccccc2)[C@H](C)O[C@@H](O[C@H]2[C@@H]3C=CO[C@@H](O[C@@H]4O[C@H](CO)[C@@H](O)[C@H](O)[C@H]4O)[C@@H]3[C@@]3(CO)O[C@@H]23)[C@@H]1OC(C)=O`, for which the Potency result in test [1] and in test [2] was “inactive” each time.

For the molecule `CC1CC(O)CC(C)(C)C1(O)CCO` (stereo not drawn), the Potency entry in test [1] and in test [2] was “inactive” throughout.

As to `Clc1ccc(CN[C@H]2CCN(c3ncc(Br)cn3)C2)c(Cl)c1`, the Potency entry in test [1] and in test [2] was “inactive” in each case.

`Cc1coc2c1CC1OC1(C)CCC1OC1(C)C2` (stereo not drawn): the Potency entry in test [1] and in test [2] was “inactive” in each case.

On to `COc1cc(O[C@@H]2O[C@H](CO)[C@@H](O)[C@H](O)[C@H]2O)c(CCC(=O)OC[C@H]2O[C@@H](Oc3cc(OC)c(C4OC(=O)C(C)(O)C4O)cc3CCC(=O)O)[C@H](O)[C@@H](O)[C@@H]2O)cc1C1OC(=O)C(C)(O)C1O` (stereo partly drawn), for which the Potency result in test [1] and in test [2] was “inactive” throughout.

With `C[C@@H]1O[C@@H](O[C@H]2[C@H](O)[C@@H](O)[C@H](OC[C@H]3O[C@@H](OC(=O)[C@]45CCC(C)(C)C[C@H]4C4=CCC6[C@@]7(C)C[C@H](O)[C@H](O[C@@H]8O[C@H](CO)[C@@H](O)[C@H](O)[C@H]8O)[C@@](C)(C(=O)O)C7CC[C@@]6(C)[C@]4(C)CC5)[C@H](O[C@@H]4O[C@H](CO)[C@@H](O)[C@H](O)[C@H]4O)[C@@H](O)[C@@H]3O)O[C@@H]2CO)[C@H](O)[C@H](O)[C@H]1O` (stereo partly drawn), the activity change, negative = inhibition in test [1] is -27.3% [at 19.1 µM]; in test [2], -5.11% [at 10.7 µM].

Consider `FC(F)(F)c1cc(C(F)(F)F)c2ccc3nc(-c4nnco4)cn3c2n1`, for which the Potency entry in test [1] and in test [2] was “inactive” throughout.

As to `Cc1cc(O)c(C(C)C)cc1O[C@@H]1O[C@H](CO)[C@@H](O)[C@H](O)[C@H]1O`, the Potency result in test [1] and in test [2] was “inactive” in each case.

For the origin of these results see PubChem BioAssay (NCATS).
